Screens (PubChem)
Hits are enriched below; roughly 19% of the tested compounds scored in any of these assays.
IL1B secr inh: blocks inflammasome-driven IL-1 beta release; hit rate 4.7% among 360,000; THP-1 LPS/ATP IL-1B secretion, AlphaLISA, 16 h; stronger effect = lower value; activity change, % at 57.5 µM; AID 743279; in the data active means activity change below about -50%; inconclusive means mostly about -30% to -49%
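Secreted IL-1B measured by AlphaLISA bead assay after 16 h compound exposure of THP-1 cells; compounds (final up to 57.5 uM) added 1 h before LPS (250 ng/mL) and ATP (1.25 mM) stimulation; lower signal means less secretion.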
DT40 TDP1 CPT: growth inhibition of DT40 Tdp1-/-;hTDP1 cells with camptothecin (screen for TDP1 inhibitors); chicken DT40 Tdp1-/-;hTDP1 cells + 20 nM CPT, ATP luminescence, 48 h; Potency, µM (titrated, usually from 46.2 µM), for the others: top-dose activity change, negative = growth inhibition, hits mostly inhibitors; hit rate 12% among 420,000; AID 686979; further: potency means the concentration at half of the fitted maximal effect; nearly all actives have a fitted effect of over 55% in size
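Chicken DT40 Tdp1-/- cells complemented with human TDP1, 400 cells/well, exposed to compounds plus 20 nM camptothecin for at least 48 h at 37 C; viability read as ATP content by CellTiter-Glo luminescence.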
TDP1 cell noCPT: qHTS for Inhibitors of human tyrosyl-DNA phosphodiesterase 1 (TDP1): qHTS in cells in absence of CPT | hit rate 15% among 420,000 | DT40 Tdp1-/- hTDP1 cells, no CPT, ATP luminescence, 48 h | Potency, µM (series often up to 46.2 µM), without a hit: at the top dose activity change, negative = growth inhibition, actives largely listed as inhibitors; further: potency means the concentration at half of the fitted maximal effect; nearly all actives have a fitted effect of over 55% in size
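Growth of hTDP1-complemented DT40 Tdp1-knockout cells is measured by ATP luminescence after at least 48 hr compound exposure at 37 °C, with DMSO substituting for the 20 nM CPT used in the parallel screen.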
HT1080 IDH1KD tx: kills HT-1080 cells with IDH1 knockdown | HT-1080 IDH1 knockdown viability, ATP luminescence, 48 h | Potency, µM (doses to about 46.1 µM), without a hit: at the top dose activity, negative = toxicity, actives largely listed as cytotoxic | hit rate 2% among 360,000;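 further: potency means the concentration at half of the fitted maximal effect; 0% = DMSO wells and -100% = cell-free medium wells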
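Luminescent ATP read-out (CellTiter-Glo, 10 min at room temperature) after 48 h compound exposure at 37 °C gave viability of IDH1-knockdown HT-1080 cells. Activity was normalised to DMSO and cell-free wells, then fitted as concentration-response curves.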
HT1080NT lethal: kills 2HG-producing HT-1080-NT fibrosarcoma cells; Potency, µM (top dose mostly 46.1 µM), inactives show at the top dose activity, negative = less viability, hits mostly cytotoxic; HT-1080-NT fibrosarcoma viability, CellTiter-Glo ATP luminescence, 48 h; hit rate 1.6% among 360,000;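 further: NT is the 2HG producing partner of a matched IDH1 knockdown line; potency means the concentration at half of the fitted maximal effect; 0% = DMSO-treated cells and -100% = media-only wells without cells; nearly all actives have a fitted effect of over 55% in size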
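Viability by CellTiter-Glo luminescence after 48 h compound exposure at 37C of HT-1080-NT cells (750/well, RPMI, 5% FBS). % activity scaled between DMSO wells and medium-only wells, then curve-fitted and categorized by curve class.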
An asterisk follows results filed as active; ? = inconclusive; nt = no result given; ! = not active in a repeat; [ ] = another dose, or the depositor's remark. Unless noted, the call rests on the fitted dose curve; in most records, active means well fitted curve in the direction sought with a large enough effect; inconclusive means small, poorly fitted or top-dose-only effect, or another doubt; inactive means no such curve, though single readings can be large; an effect the other way counts as inactive or inconclusive. Unless noted, on the % scale 0 is the no-effect control and ±100 the full control effect.

SMILES | IL1B secr inh | DT40 TDP1 CPT | TDP1 cell noCPT | HT1080 IDH1KD tx | HT1080NT lethal
C[C@@H]1C[C@H](Nc2ccccc2)c2ccccc2N1C(=O)c1cccnc1 | -3 | 7.3µM* | 4.6µM* | -21% | -12%
CCOC(=O)c1ccc(NC(=O)CCc2nc(-c3ccc(C)cc3)no2)cc1 | -69* | ? | 21µM* | ? | ?
CC1CN=C(NCc2ccccc2Cl)S1 (stereo not drawn) | -6 | -4% | 9% | 2% | 1%
CN1CC(CO)=C[C@H]2c3cccc4[nH]cc(c34)C[C@H]21 | nt | 9% | -1% | nt | nt
Cc1ccc(C(C#N)=Cc2ccc3c(c2)OCO3)cc1 | 11 | ? | 12µM* | ? | -6%
CN[C@H](C)[C@H](O)c1ccccc1 | 9 | 7% | -7% | nt | nt
COc1ccc(S(=O)(=O)Nc2cc([N+](=O)[O-])ccc2OC)cc1 | 27 | ? | 21µM* | 16µM* | 13µM*
CCCC1=Nc2cc(C(=O)NCCCN(CC)CC)ccc2Sc2ccccc21 | nt | ? | 29µM* | nt | nt
CCOC(=O)C(O)(c1ccc(N(C)C(=O)c2ccc(Cl)c(Cl)c2)cc1)C(F)(F)F (stereo not drawn) | 19 | 21µM* | 13µM* | 1% | 4%
COc1cc2c(cc1OC)C(C(=O)N(C)C1CCCCC1)C1CCCCN1C2=O (stereo not drawn) | -1 | -3% | ? | 0% | 0%
C/C(=C\c1csc(C)n1)[C@@H]1C[C@@H]2O[C@]2(C)CCC[C@H](C)[C@H](O)[C@@H](C)C(=O)C(C)(C)[C@@H](O)CC(=O)O1 | nt | 0.0012µM* | 0.0013µM* | nt | nt
CCC1=Nc2cc(C(=O)N3CCC4(CC3)OCCO4)ccc2Sc2ccccc21 | 4 | ? | ? | -3% | -6%
CN1CC2([N+](=O)[O-])CC=C(Cl)C([N+](=O)[O-])(C1)C2 (stereo not drawn) | 5 | 0% | 1% | 10% | 21%
CCOC(=O)C1(CCOc2ccccc2)CCN(Cc2cnc(SC)nc2)CC1 | ? | ? | 18µM* | -19% | 0%
CCOC(=O)C(O)(c1ccc(N(CC)S(=O)(=O)c2ccc(C)cc2)cc1)C(F)(F)F (stereo not drawn) | -12 | -28% | ? | -9% | 7%
CCOC(=O)[C@]1(C#N)[C@@H]2C=CC(C(C)=O)=CN2[C@@H](C(N)=O)[C@@H]1c1ccsc1 | -4 | ? | ? | -1%[9.24 µM] | 4%
O=C1NC(=O)C(=Cc2cn(CCOc3ccc4c(c3)OCO4)c3ccccc23)C(=O)N1 | -10 | ? | 21µM* | -8%[9.24 µM] | -3%
Cc1ccc(NC(=O)c2cc(-c3cc(Cl)ccc3C)n[nH]2)cc1NS(C)(=O)=O | -14 | 23µM* | ? | ? | ?
COc1ccc(-n2c(=O)[nH]c3ccccc3c2=O)c(OC)c1 | 15 | -21% | -19% | -5% | -5%
O=C(OCc1ccccc1)N1CCC2CC1c1cc(N3Cc4ccccc4-n4nncc4C3)ccc12 (stereo not drawn) | -8 | 7.3µM* | 5.8µM* | -21% | -25%
C[C@@H]1CN([C@@H](C)CO)C(=O)CCCn2nncc2CO[C@H]1CN(C)C(=O)Oc1cccc2ccccc12 | 14 | 1% | -24% | -2% | 15%
Nc1cc(SCc2ccc(Cl)cc2Cl)ncn1 | -27 | -7% | ? | -17% | -19%
CCN[C@@H](C)Cc1ccccc1 | nt | 13%[92.5 µM] | 3%[92.5 µM] | nt | nt
Cc1ccc(Cn2nc(C)c(C=O)c2Cl)cc1 | 4 | 31% | -2% | -7% | -3%
Cc1ccc(N2C(=O)NC(=O)/C(=C\C=C\c3ccco3)C2=O)cc1C | -105* | 2.6µM* | 5.2µM* | -22% | -16%
SMILES | IL1B secr inh | DT40 TDP1 CPT | TDP1 cell noCPT | HT1080 IDH1KD tx | HT1080NT lethal
COc1cccc(CNCCc2c[nH]c3ccccc23)c1OC | 12 | 2% | -15% | 0% | -16%
CC(C)C(Br)C(=O)NC(N)=O (stereo not drawn) | nt | 12% | 2% | nt | nt
Clc1ccc(-c2nc3ccc(Cl)cn3c2CN2CCCCC2)cc1 | -20 | ? | 16µM* | 12% | 16%
O=C1NC(=O)N(c2ccc3c(c2)OCO3)C(=O)/C1=C/c1ccsc1 | 7 | -29% | -23% | -2% | -3%
C[C@@H]1CC2C3CC=C4C[C@@H](O)CC[C@]4(C)C3CC[C@]2(C)[C@H]1O (stereo partly drawn) | 91 | -21% | ? | 1% | 2%
CS(=O)(=O)c1ccc(C2=C(CNC(=O)c3ccncc3)[C@H]3CC[C@@H](C2)N3Cc2ccco2)cc1 | 0 | 3% | -3% | 0% | -1%
CSCCC(c1nnnn1-c1c(C)cccc1C)N1CCC(n2c(=O)[nH]c3ccccc32)CC1 (stereo not drawn) | 23 | 26µM* | 18µM* | -4% | -2%
N#Cc1cn(C2OC(CO)C(O)C2O)c2ncnc(N)c12 (stereo not drawn) | -108* | 0.015µM* | 0.015µM* | 0.21µM* | ?
C[C@H]1CCC/C=C/C2C[C@H](O)CC2[C@H](O)/C=C/C(=O)O1 (stereo partly drawn) | -64* | 0.23µM* | 0.18µM* | 0.029µM* | 0.037µM*
C/C=C1/CN2CC[C@]34C(=C(C=O)[C@H]1C[C@@H]23)Nc1ccccc14 | nt | -14% | ? | nt | nt
O=[N+]([O-])c1ccc(-c2ccccc2)c([As](=O)(O)O)c1 | -18 | 13µM* | 9.2µM* | -26% | -29%
O=C1NC2CCCCN2C12CCN(CCCN1c3ccccc3CCc3ccc(Cl)cc31)CC2 (stereo not drawn) | nt | ? | 24µM* | nt | nt
COc1ccc(C(=O)N2CCOCC2)cc1S(=O)(=O)N1CCC(C)CC1 | 13 | -3% | -10% | 15% | 14%
COc1ccc(C2c3c(nc(C)[nH]c3=O)Oc3c2c(=O)oc2ccccc32)cc1 (stereo not drawn) | -22 | -3% | -4% | 6% | -1%
C[C@]12CC[C@H]3C(CCC4(O)CC(O)CC[C@]34C=O)C1=CC[C@H]2c1ccc(=O)oc1 (stereo partly drawn) | ? | -3% | -30% | 5.8µM* | 13µM*
CN(Cc1ccc(OC(F)F)cc1)Cc1nc2c(Br)cc(Br)cc2c(=O)[nH]1 | 7 | ? | 16µM* | 3% | 4%
COc1ccc(/C=C/C(=O)NC(=S)N2C[C@H]3C[C@H](C2)c2cccc(=O)n2C3)cc1 | 6 | 29% | 11% | 8% | 8%
CC12C=CC(=O)C=C1CCC1C2C(O)CC2(C)C1CCC2(C)O (stereo not drawn) | 0 | 21% | 12% | 7% | 4%
COC(=O)C(NC(C)=O)(Nc1nc2c(C)cc(C)cc2s1)C(F)(F)F (stereo not drawn) | -9 | ? | 16µM* | 13µM* | 16µM*
